According to PubChem BioAssay (EPA / NIEHS):
Several values for one entry are separate records, joined by “and”; a condition that tells them apart may be missing. Equal entries are not always repeated. Where a structure was tested more than once in an assay, its records may differ in their call. Activity calls are given as the source filed them. How the source made its calls: active means hit-call score of the fitted dose curve at least 0.9, where 1 is the maximum; inactive means score below 0.9.

Key:
[1] = read-out: Interleukin-8 (IL8), CXCL8 (gene 3576); experiment: BSK_3C_IL8: BioMAP Diversity Plus: 3C Assay for Interleukin-8 (IL8) Biomarker Activity (AID 2283020); settings: primary human endothelial cells (HUVEC); actives raise or lower the signal
Outline: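 Primary human umbilical vein endothelial cells were dosed for 24 h. IL-8 was quantified by ELISA and fitted bidirectionally against DMSO. Cytotoxicity was assessed in parallel cultures by SRB staining at 560 nm.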

[2] = read-out: Thrombomodulin, THBD (gene 7056); experiment: BSK_3C_Thrombomodulin: BioMAP Diversity Plus: 3C Assay for Thrombomodulin Biomarker Activity (AID 2283029); settings: primary human endothelial cells (HUVEC); actives raise or lower the signal
Outline: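 Human umbilical vein endothelial cells were exposed to chemicals for 24 h; cell-surface thrombomodulin quantified by ELISA, with bidirectional fitting against DMSO baseline.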

[3] = read-out: Vascular endothelial growth factor receptor 2 (Homo sapiens) (UniProt P35968); experiment: BSK_4H_VEGFRII: BioMAP Diversity Plus: 4H Assay for Vascular endothelial growth factor receptor 2 (VEGFR2) Biomarker Activity (AID 2283031); settings: primary human endothelial cells (HUVEC); actives raise or lower the signal;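 on AC50: cell-surface VEGFR2 protein level quantified by ELISA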
Outline: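 Measured by ELISA after 24 h of compound treatment: VEGFR2 on primary human umbilical vein endothelial cells, fitted in both directions relative to DMSO. Parallel cultures received SRB staining (560 nm) for overt cytotoxicity.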

[4] = read-out: Vascular cell adhesion molecule 1 (VCAM1), VCAM1 (gene 7412); experiment: BSK_CASM3C_VCAM1: BioMAP Diversity Plus: CASM3C Assay for Vascular cell adhesion molecule 1 (VCAM1) Biomarker Activity (AID 2283055); settings: primary human coronary artery smooth muscle cells; actives raise or lower the signal;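 further: VCAM-1 protein level quantified by ELISA on the cells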
CD40, CD40 (gene 958) = experiment: BSK_SAg_CD40: BioMAP Diversity Plus: SAg Assay for CD40 Biomarker Activity (AID 2283088); settings: primary human HUVEC with PBMC; actives raise or lower the signal
Outline: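 CD40 is measured by fluorescence ELISA in an endothelial/PBMC primary human co-culture at 24 h post-dose. Fitting is bidirectional, DMSO baseline. Parallel SRB staining (560 nm) flags cytotoxicity.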

[5] = ATG_CRE_CIS: Attagene CIS-FACTORIAL HepG2 Assay for human cAMP Responsive Element (CRE) binding protein 3 (AID 2282926); settings: HepG2 CRE cis-reporter, Attagene multiplexed mRNA; actives raise or lower the signal
Outline: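 Multiplexed transcription-unit reporters transfected into HepG2; 24 h dosing; RT-PCR/capillary electrophoresis fluorescence read-out; bidirectional fit vs DMSO.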

[6] = ATG_DR4_LXR_CIS: Attagene CIS-FACTORIAL HepG2 Assay for human Liver X Receptor (LXR), DR4 submotif (AID 2282929); settings: HepG2 Attagene DR4 cis-reporter, mRNA transcription; actives raise or lower the signal
Outline: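 Readout: reporter transcript fluorescence after RT-PCR and capillary electrophoresis, fitted bidirectionally against DMSO controls. Human HepG2 liver cells carried transiently transfected multiplexed reporter constructs; endogenous transcription factor activity measured 24 h post-dosing.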

[7] = ATG_AP_1_CIS: Attagene CIS-FACTORIAL HepG2 Assay for human Activator Protein 1 (AP-1) (AID 2282931); settings: HepG2 Attagene cis-factorial AP-1 reporter mRNA; actives raise or lower the signal
Outline: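 Reporter transcripts were measured 24 h after dosing by RT-PCR and capillary electrophoresis of fluorescent fragments. Cells: HepG2 carrying transfected cis-regulated reporter constructs reading endogenous factor activity. Gain or loss fitted against DMSO.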

[8] = ATG_ISRE_CIS: Attagene CIS-FACTORIAL HepG2 Assay for human Interferon Regulatory Factor 1 (IRF1) binding to an Interferon-Stimulated Response Element (ISRE) (AID 2282948); settings: HepG2 ISRE cis-reporter (Attagene), mRNA transcription readout; actives raise or lower the signal
Outline: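 Quantitation relies on labelled RT-PCR fragments separated by capillary electrophoresis. Human HepG2 cells bearing cis-promoter reporter constructs were treated 24 h; DMSO served as baseline for bidirectional fitting.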

[9] = ATG_M_06_CIS: Attagene CIS-FACTORIAL HepG2 Assay for M06 Transcription Factor (Internal Marker) (AID 2282950); settings: HepG2 Attagene CIS-FACTORIAL M06 internal marker reporter; actives raise or lower the signal
Outline: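 Read-out is fluorescence of labelled reporter cDNA fragments resolved by capillary electrophoresis after RT-PCR. Cells: HepG2 carrying transfected cis-promoter reporter units, treated 24 h. Gain or loss of signal fitted relative to DMSO.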

[10] = target: Heat shock factor protein 1 (Homo sapiens) (UniProt Q00613); experiment: ATG_HSE_CIS: Attagene CIS-FACTORIAL HepG2 Assay for human Heat Shock Transcription Factor 1 (HSE) (AID 2282953); settings: HepG2 HSE cis-reporter, Attagene RNA transcription; actives raise or lower the signal
Outline: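 HepG2, transient MRTU transfection, cis-promoter reporters (endogenous TF activity). 24 h compound. RNA → oligo(dT) RT → PCR → 6-FAM primer extension → HpaI cut → CE. Bidirectional fit vs DMSO.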

[11] = target: Paired box protein Pax-6 (Homo sapiens) (UniProt P26367); experiment: ATG_Pax6_CIS: Attagene CIS-FACTORIAL HepG2 Assay for human Paired Box 6 (PAX6) (AID 2282956); settings: HepG2 CIS-FACTORIAL PAX6 reporter transcription, RNA readout; actives raise or lower the signal
Outline: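 After twenty-four hours of chemical exposure, transfected HepG2 cells are harvested for RNA. Cis-promoter reporter transcripts are amplified, fluorescently labelled and sized by capillary electrophoresis, with gain and loss of signal scored against DMSO.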

[12] = ATG_SREBP_CIS: Attagene CIS-FACTORIAL HepG2 Assay for human Sterol Regulatory Element Binding (SREBP) (AID 2282962); settings: HepG2 Attagene cis-factorial SREBP reporter, mRNA; actives raise or lower the signal
Outline: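 Twenty-four hours after chemical dosing of transfected HepG2 cultures, reporter RNA was converted to cDNA, amplified, end-labelled with 6-FAM and resolved by capillary electrophoresis. Responses were fitted relative to DMSO.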

[13] = ATG_TA_CIS: Attagene CIS-FACTORIAL HepG2 Assay for human TA Basal Promoter (AID 2282964); settings: HepG2 Attagene CIS-factorial TA basal promoter reporter; actives raise or lower the signal
Outline: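 Read-out: fluorescent reporter-transcript fragments resolved by capillary electrophoresis after RT-PCR and HpaI digestion. Source: HepG2 cells carrying transiently transfected multi-reporter cis constructs, treated 24 h. Endpoint fitted bidirectionally relative to DMSO.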

[14] = ATG_TCF_b_cat_CIS: Attagene CIS-FACTORIAL HepG2 Assay for human T-Cell-Factor with beta-catenin (TCF/b-cat) (AID 2282965); settings: HepG2 TCF/beta-catenin cis-reporter transcription, actives raise or lower the signal
Outline: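 Using capillary electrophoresis as the read-out, labelled reporter cDNA fragments from transiently transfected HepG2 were sized and quantified. Exposure lasted 24 hours; activity in either direction was referenced to DMSO.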

[15] = ATG_TGFb_CIS: Attagene CIS-FACTORIAL HepG2 Assay for human Transforming Growth Factor (TGF) (AID 2282967); settings: HepG2 Attagene CIS TGFb reporter, mRNA transcription; actives raise or lower the signal
Outline: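 Transient MRTU transfection of HepG2 (FuGene 6). Dose 24 h. TriZol RNA, oligo(dT) RT, PCR, 6-FAM primer extension, HpaI cut, CE. Bidirectional fit, DMSO = baseline.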

[16] = ATG_NFI_CIS: Attagene CIS-FACTORIAL HepG2 Assay for human Nuclear Factor I (NFI) (AID 2282989); settings: HepG2 cis-regulatory reporter, NFI response element transcription; actives raise or lower the signal
Outline: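 Transient MRTU transfection of HepG2 → 24 h chemical dosing → total RNA, oligo(dT) RT → PCR, 6-FAM primer extension, HpaI cut → capillary electrophoresis. Endpoint fitted bidirectionally relative to DMSO.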

[17] = ATG_NRF2_ARE_CIS: Attagene CIS-FACTORIAL HepG2 Assay for human Nuclear Factor Erythroid 2 Related Factor 2 (NFR2) response to Antioxidant Response Elements (ARE) (AID 2282992); settings: HepG2 Attagene ARE/NRF2 reporter, transcription factor activity; actives raise or lower the signal;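 on AC50: reporter mRNA level measured by RT-PCR and capillary electrophoresis fluorescence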
Outline: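 Cis-factorial assay: transfected HepG2 reporter library, 24 h dosing, mRNA readout via RT-PCR/CE; DMSO-referenced bidirectional analysis.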

[18] = ATG_Oct_MLP_CIS: Attagene CIS-FACTORIAL HepG2 Assay for human Octamer-Binding Transcription Factor (Oct) (AID 2282993); settings: HepG2 Attagene cis-factorial Oct reporter, mRNA; actives raise or lower the signal
Outline: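 Transient MRTU transfection of HepG2 → 24 h compound treatment → RNA isolation, reverse transcription, PCR → 6-FAM primer extension, HpaI digest → capillary electrophoresis. Activity fitted both directions against DMSO.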

Measured: AC50

Sequence of Paired box protein Pax-6 (Homo sapiens) (P26367 whole entry, looked up): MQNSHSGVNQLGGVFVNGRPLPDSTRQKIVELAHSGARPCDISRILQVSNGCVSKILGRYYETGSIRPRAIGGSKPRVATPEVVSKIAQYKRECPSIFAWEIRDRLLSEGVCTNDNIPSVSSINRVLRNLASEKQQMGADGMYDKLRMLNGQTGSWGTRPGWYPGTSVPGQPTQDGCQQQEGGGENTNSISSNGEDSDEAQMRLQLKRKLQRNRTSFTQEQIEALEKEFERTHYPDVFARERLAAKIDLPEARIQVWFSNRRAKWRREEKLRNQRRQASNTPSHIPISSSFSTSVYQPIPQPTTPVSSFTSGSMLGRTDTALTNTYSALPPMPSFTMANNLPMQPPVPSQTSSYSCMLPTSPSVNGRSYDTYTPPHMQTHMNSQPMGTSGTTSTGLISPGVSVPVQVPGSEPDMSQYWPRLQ
Sequence of Heat shock factor protein 1 (Homo sapiens) (Q00613 whole entry, looked up): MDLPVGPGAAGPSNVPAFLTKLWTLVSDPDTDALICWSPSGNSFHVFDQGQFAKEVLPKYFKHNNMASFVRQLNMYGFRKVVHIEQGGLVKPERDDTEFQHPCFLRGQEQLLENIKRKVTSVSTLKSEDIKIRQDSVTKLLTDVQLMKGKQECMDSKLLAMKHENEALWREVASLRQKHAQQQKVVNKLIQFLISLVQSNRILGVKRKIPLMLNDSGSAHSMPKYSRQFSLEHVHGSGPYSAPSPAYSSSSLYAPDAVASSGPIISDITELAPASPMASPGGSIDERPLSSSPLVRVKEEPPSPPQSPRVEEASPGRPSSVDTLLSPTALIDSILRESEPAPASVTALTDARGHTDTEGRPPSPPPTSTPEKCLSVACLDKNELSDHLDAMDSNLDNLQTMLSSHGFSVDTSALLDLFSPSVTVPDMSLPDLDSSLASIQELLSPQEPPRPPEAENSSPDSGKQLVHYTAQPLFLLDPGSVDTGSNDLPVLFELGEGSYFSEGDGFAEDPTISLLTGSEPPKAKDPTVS

CC(C)C1OCCN1CCOC(=O)NCCCCCCNC(=O)OCCN1CCOC1C(C)C (configuration not stated)
active: [3] 33 µM
inactive: [1] | [2] | [3] | [4] | CD40, CD40 (gene 958)

Nc1ccc(S(=O)(=O)Nc2cnc3ccccc3n2)cc1
not listed: [1] | [2] | [3] | [4] | CD40, CD40 (gene 958)
inactive: all other assays above

O=C(C1CCCCC1)N1CC(=O)N2CCc3ccccc3C2C1 (configuration not stated)
not listed: [1] | [2] | [3] | [4] | CD40, CD40 (gene 958) | [6]
inactive: all other assays above

O=[N+]([O-])c1cc(S(=O)(=O)Nc2ccccc2)ccc1Nc1ccccc1
active: [1] 30.7 µM | [2] 20 µM | [3] 32.6 µM | [4] 20 µM | CD40, CD40 (gene 958) 26 µM and 25 µM
inactive: [1] | [2] | [3] | [4]

CNC(=C[N+](=O)[O-])NCCSCc1csc(CN(C)C)n1
not listed: [1] | [2] | [3] | [4] | CD40, CD40 (gene 958)
inactive: all other assays above

COc1ccc(C(=O)c2ccccc2O)c(O)c1
inactive: [1] | [2] | [3] | CD40, CD40 (gene 958)
active: [1] 7.28 µM | [4] 13.4 µM and 3.97 µM | CD40, CD40 (gene 958) 29.9 µM

Oc1cccc2ccccc12
active: [14] 100 µM | [17] 4.38 µM
inactive: all other assays above
